# Screens from PubChem BioAssay.
# Rows were chosen to be rich in hits. Some 32% of all compounds tested hit in one or more screens of this group.
# CYP2C19 act: human CYP2C19 activators, primary screen, biochemical, luminescence; recombinant CYP2C19, luciferin-H EGE luminescence; hits give high values; 0 = fully inhibited enzyme, 1 = untreated enzyme; activation factor at 5 µM; 96,000 tested, under 10 active;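 active = activation factor of at least 2 at 5 µM in the primary screen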;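 note: 0 = wells with 2.5 mM tranylcypromine and 1 = vehicle-only wells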
# Target sequence (P33261 whole entry, looked up): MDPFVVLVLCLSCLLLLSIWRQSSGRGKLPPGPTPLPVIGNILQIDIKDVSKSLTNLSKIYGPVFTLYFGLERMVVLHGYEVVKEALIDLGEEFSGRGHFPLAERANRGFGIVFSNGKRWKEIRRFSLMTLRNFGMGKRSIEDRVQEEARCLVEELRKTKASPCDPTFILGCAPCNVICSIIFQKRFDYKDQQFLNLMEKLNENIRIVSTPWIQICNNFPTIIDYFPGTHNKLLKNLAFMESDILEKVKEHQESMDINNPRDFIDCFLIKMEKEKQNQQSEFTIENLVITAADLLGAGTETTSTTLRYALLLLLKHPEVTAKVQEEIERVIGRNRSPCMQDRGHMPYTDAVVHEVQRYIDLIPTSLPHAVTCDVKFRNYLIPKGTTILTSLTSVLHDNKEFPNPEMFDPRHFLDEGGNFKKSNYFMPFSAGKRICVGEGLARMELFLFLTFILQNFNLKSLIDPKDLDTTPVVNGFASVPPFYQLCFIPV
# CYP2C19 inh: blockers of cytochrome P450 2C19 activity – biochemical, luminescence, ADME assay, primary screen. inhibition, % at 5 µM. P33261. CYP2C19 Supersomes, luciferin-H EGE luminescence, 30 min. 96,000 tested, 21% active;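 active = CYP2C19 inhibition above a set limit at 5 µM in the primary screen, cut at about 50% in these data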;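 note: plate controls were negative control wells for no effect and 2.5 mM tranylcypromine positive control for full effect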
# PostGolgi ctrl: growth inhibition of yeast control strain, primary screen, counter-screen for post-Golgi transport modulator project | efflux-deficient yeast background strain, growth absorbance A615, 16 h | inhibition, % at 10 µM | 98,000 tested, 5% active | AID 738, 2007
# PostGolgi yeast: phenotypic screen on post-Golgi transport, primary screen | post-Golgi transport phenotypic cell assay | inhibition, % at 10 µM | 98,000 tested, 0.9% active;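 note: yeast cells grown in 1536-well plates; yeast grown about 18 h at 30C before absorbance read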
# CYP2C9 activ: human CYP2C9 activators, primary screen, biochemical, luminescence. Cytochrome P450 2C9 (Homo sapiens), P11712. recombinant CYP2C9, luciferin-H conversion; hits give high values; factor 1 = untreated enzyme, 0 = blocked. activation factor at 5 µM. 96,000 tested, 1.4% active. AID 1024, 2008;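 active = activation factor of 2 or more for CYP2C9 at a 5 µM dose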;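 note: 0 = sulfaphenazole-blocked wells and 1 = vehicle-only wells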
# CYP2C9 inhib: blockers of cytochrome P450 2C9 activity – biochemical, luminescence, ADME assay, primary screen. AID 777, 2007. inhibition, % at 5 µM. CYP2C9 Supersomes, luciferin-H conversion. 96,000 tested, 20% active. P11712;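 active = blocking of liver enzyme CYP2C9 beyond about 50% at 5 µM, limit read from the data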
# Numbers without * were called inactive; . = not tested or not shown. Cut-off read from the data, not from the text of the source, unless noted: active = inhibition above about 30%; inactive = the rest.
SMILES,CYP2C19 act,CYP2C19 inh,PostGolgi ctrl,PostGolgi yeast,CYP2C9 activ,CYP2C9 inhib
O=C(c1cccc(F)c1)N1CCN(S(=O)(=O)c2ccccc2)CC1,0.2,75.5*,-4.0,-3.4,1,-1.2
COc1ccc(S(=O)(=O)NCc2ccco2)cc1-c1nnc2c3ccccc3c(C)nn12,0.9,14.2,2.7,13.5,0.9,14.3
COc1cccc(OCc2nnc(SCC(=O)NCc3ccco3)n2C)c1,1,-0.2,21.3,2.8,1,-4.2
O=C(c1ccco1)N1CCC(n2nnc3ccccc32)CC1,1,-3.6,6.9,15.8,0.6,35.2
CCC(OC(=O)CCc1nc2ccccc2[nH]c1=O)C(=O)c1ccccc1 (centres undefined),0,99.2*,-5.8,0.5,0.2,79.1*
Cc1nc(SCC(=O)c2ccc(Cl)s2)c2oc3ccccc3c2n1,0.8,24.3,9.5,2.8,0.8,22.3
Cc1cc(C(=O)NCC(c2ccco2)N(C)C)no1 (centres undefined),0.9,6.0,3.2,5.2,0.9,6.6
COc1ccc(S(=O)(=O)N2CCN(C(=O)c3c(-c4ccccc4)noc3C)CC2)cc1,0.6,38.8,5.8,-1.1,0.9,14.4
Cc1cc(C=C2C(=O)c3ccccc3C2=O)c(C)n1-c1ccccc1,0.7,30.5,8.2,7.5,0.6,38.3
CCCCC(=O)Nc1ccnc(-c2cccnc2)n1,0,97.8*,6.4,18.9,0.2,76.2*
CC(C)(C)NC(=O)CN(C(=O)CS(=O)CC(=O)Nc1ccc(F)cc1)c1ccc(Cl)cc1 (centres undefined),1,1.8,-6.5,4.7,0.5,45.4
Cc1cccc(OCCCn2ccnc2)c1,0,99.8*,3.7,0.6,0.3,67.5*
NC(=S)NNC(=O)c1ccccc1,1.1,-6.9,16.6,-0.9,1,3.1
Brc1ccc(NC2=Nc3ccccc3CC2)cc1,0.5,52.3*,-20.4,10.1,0.7,27.5
CCc1ccccc1N1C[C@@]23C=C[C@@H](O2)C(C(=O)OCC(C)C)[C@H]3C1=O (some centres undefined),0.8,15.5,23.7,-8.8,1,-2.4
COC(=O)c1cccc(-n2nnnc2SCC(=O)Nc2nc3c(s2)CCCC3)c1,0.5,53.2*,28.1,0.6,0.7,29.0
CCN(C(=O)CSc1nc2cc(C(=O)OC)ccc2c(=O)n1Cc1ccco1)c1cccc(C)c1,0.4,64.2*,7.8,-0.8,0.1,91.6*
CCN(CC)S(=O)(=O)c1ccc(NC(=O)COC(=O)c2ccc(-n3nc(C)cc3C)cc2)cc1,0.2,84.8*,7.9,-0.3,0.3,70.8*
O=c1oc2ccc3ccccc3c2cc1-c1nnc(-c2ccccc2)o1,0.6,35.9,10.3,-6.6,1,2.6
O=C(Nc1ccccc1C(=O)O)c1cncc(Br)c1,1.1,-13.4,-0.6,-6.7,0.4,60.3*
COc1ccc(NC(=O)C2CCN(C(=O)c3cccs3)CC2)cc1,1.1,-5.9,3.9,-9.6,1.2,-20.2
CC(=O)c1ccc(OCCCC(=O)OCC(=O)N2CCN(c3ccccc3)CC2)cc1,0.9,14.0,-0.8,-1.3,0.8,15.6
CCCc1nnc(NC(=O)Cn2c(=O)sc3ccccc32)s1,0.4,64.0*,-1.2,4.5,0.3,74.8*
O=C(Nc1ccccc1)NC1CC2CCC(C1)N2Cc1nnnn1Cc1ccc2c(c1)OCO2 (centres undefined),0.8,17.1,7.0,0.2,0.6,39.8
C=CCn1c(-c2ccccc2)n[nH]c1=S,.,.,4.2,5.3,.,.
COC(=O)C1=C(C)N(C)C(C)=C(C(=O)OC)C1c1ccsc1,0.3,68.5*,13.8,15.0,0.1,91.1*
COc1ccc2c(c1)CCc1c(C(=O)NCc3ccco3)noc1-2,0.4,62.4*,17.8,-1.9,1.4,-40.8
